# Data published in PubChem BioAssay AID504843 (Broad Institute, 2011).
# Among all 1,200 compounds or so, about 360 (30%) were called active. The rule behind the calls is not given here. Not all results are given here. Potency and affinity values are given separately.
# Assay: antibacterial activity by ATP level – BacTiter-Glo luminescence, cherry-picked samples, counter-screen, dose response (AID 504843);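 note: growth measured after 8 h incubation at 30 °C; 0% = median of sample compound wells and -100% = antibiotic control wells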
# Conditions: bacterial growth; series mostly up to 15 µM; activity change, negative = inhibition: at the top concentration
row,SMILES,"activity change, negative = inhibition"
1,Cn1c(SCC(=O)NCc2cccs2)nnc1-c1ccc(S(=O)(=O)N2CCCC2)cc1,11% (inactive)
2,CN(C)S(=O)(=O)c1cccc(NC(=O)C2CCN(S(=O)(=O)c3cccs3)CC2)c1,12.5% (inactive)
3,CCCCCN(C(=O)CCC(=O)OCC(=O)N(C)Cc1ccc(C)cc1)c1c(N)n(CCCC)c(=O)[nH]c1=O,-1.92% (inactive)
4,CCCCn1c(N)c(N(CC)C(=O)c2ccc(Cl)c(Cl)c2)c(=O)[nH]c1=O,8.09% (inactive)
5,CC1(C)CC(NC(=O)c2ccc(-c3ccc([N+](=O)[O-])cc3)o2)CC(C)(C)N1,-7.62% (inactive)
6,CC(O)(CC(=O)CC(=O)c1ccccc1)c1ccccc1 (centres undefined),-0.437% (inactive)
7,COc1ccc(C2CC(=O)c3cnc(NC(=O)c4ccccc4)nc3C2)c(OC)c1 (centres undefined),-3.54% (inactive)
8,S=c1[nH]nc(-c2cccnc2)n1C1CCCCC1,6.26% (inactive)
9,COCc1cc(=O)[nH]c2cc(NC(=O)C(F)(F)F)c(C)cc12,13.1% (inactive)
10,CCOc1ccccc1C1C(C(N)=O)=C(C)Nc2nc(-c3ccccc3Cl)nn21 (centres undefined),9.98% (inactive)
11,COc1ccc(C2C(C#N)=C(N)Oc3c2sc2nc(C)cc(C)c32)cc1 (centres undefined),17.4% (inactive)
12,Cc1ccc2cccc(OCC(=O)N3CCc4ccccc43)c2n1,-10.9% (inactive)
13,Cc1cc(-n2c(C)cc(C(=O)COc3cccnc3[N+](=O)[O-])c2C)no1,-3.66% (inactive)
14,CC(C)C[C@H]1C(=O)N2CCC[C@H]2[C@]2(O)O[C@](NC(=O)[C@@H]3C=C4c5cccc6[nH]c(Br)c(c56)CC4N(C)C3)(C(C)C)C(=O)N12 (some centres undefined),-4.13% (inactive)
15,CCC(C)OC1OC(CO)C(O)C(O)C1NC(C)=O (centres undefined),13.9% (inactive)
16,COc1ccc(S(=O)(=O)N2CCCOC2CNC(=O)C(=O)NCCCN2CCOCC2)cc1 (centres undefined),-0.455% (inactive)
17,CC(C)OC(=O)c1c(NC(=O)c2ccco2)sc2c1CCCC2,17.8% (inactive)
18,CCOC(=O)c1c(NC(=O)CCC(=O)O)sc2c1CC(C)(C)OC2,15.3% (inactive)
19,Cc1ccc(C(=O)N/C(=C\c2ccc(C(C)C)cc2)C(=O)NCCCN2CCOCC2)cc1,-15.5% (inactive)
20,O=C1OCc2ccc(NC(=O)C3CC3)cc21,1.73% (inactive)
21,Cc1cc(NC(=O)C2CC2)ccc1NC(=O)c1cccs1,-17.9% (inactive)
22,COc1ccc(-c2nc(C#N)c(NCC3CCCO3)o2)cc1OC (centres undefined),-1.88% (inactive)
23,CCOC(=O)CSc1cc(CS(C)(=O)=O)nc(-c2ccccn2)n1,7.55% (inactive)

row,SMILES,"activity change, negative = inhibition"
1,CC1CCN(CC[C@H]2CCCN2S(=O)(=O)c2cccc(O)c2)CC1,2.47% (inactive)
2,Cc1ccc(C(=O)c2cnc3ccccc3c2-c2ccccc2)cc1,-8.6% (inactive)
3,CN(C(=O)c1cc2sccc2n1C)C1CCCCC1,12.9% (inactive)
4,CN(C)CCCNC(=O)C(=O)NCC1CCCO1 (centres undefined),-5.29% (inactive)
5,Cc1ccc(Cn2nc(C)c(NC(=O)c3cc(C)no3)c2C)cc1,7.15% (inactive)
6,Cc1nn(Cc2ccccc2)c(C)c1NC(=O)c1noc2c1CCc1ccccc1-2,-0.677% (inactive)
7,O=C(CCCc1ccccc1)Nc1ccc2c(c1)OCCO2,-10% (inactive)
8,O=C(NCCc1ccccc1)c1n[nH]c2ccccc12,6.31% (inactive)
9,Cc1ccc(-n2c3nc(=O)[nH]c(=O)c-3cc3c(C)nn(-c4ccccc4)c32)c(C)c1,8.81% (inactive)
10,N#Cc1cn(CC(=O)N2CCCc3ccccc32)c2ccccc12,9.03% (inactive)
11,CC1CCc2nc(N)c(C#N)c(-c3ccncc3)c2C1 (centres undefined),16.1% (inactive)
12,CC(C)c1cc(C(=O)NCc2ccco2)no1,14.4% (inactive)
13,COc1ccc(-c2ccc(-c3noc(-c4ccccc4OC)n3)c(OC)n2)cc1,11.3% (inactive)
14,CCN(CC)S(=O)(=O)c1ccc(S(=O)(=O)Nc2ccc3c(c2)oc2ccccc23)cc1,2.45% (inactive)
15,C/C(=C\C(=O)OCCCCCCCCC(=O)O)C[C@@H]1OC[C@H](C[C@@H]2O[C@H]2[C@@H](C)[C@H](C)O)[C@@H](O)[C@H]1O,0.167% (inactive)
16,COc1ccc(S(=O)(=O)N(C)C)cc1NC(=O)CSc1nnc(-c2cccnc2)o1,6.6% (inactive)
17,CC1=CC(C)(C)N2C(=O)C3(C(C#N)=C(N)OC4=C3C(=O)CCC4)c3c(C)c(C)cc1c32 (centres undefined),5.51% (inactive)
18,CC1(C)CC(=O)C=C(NCCN2CCN(C(=O)Nc3ccccc3)CC2)C1,19.7% (inactive)
19,COCCCN=C(c1ccco1)n1c(=S)nc(-c2ccco2)n(CCCOC)c1=S,6.13% (inactive)
20,CSc1ccccc1NC(=O)CN(C)CC(=O)Nc1ccc(S(=O)(=O)N2CCCC2)cc1,6.77% (inactive)
21,O=C(COc1ccc([N+](=O)[O-])cc1)Nc1cc(S(=O)(=O)N2CCCCC2)ccc1N1CCCCC1,8.82% (inactive)
22,Cc1c(C)c2c(C)nn(-c3ccccc3)c2[nH]c1=O,-4.55% (inactive)
23,CC(C)C(c1nnnn1C1CCCC1)N1CCC(C(N)=O)CC1 (centres undefined),-2.09% (inactive)

row,SMILES,"activity change, negative = inhibition"
1,Cc1ccc(-n2nnnc2-c2cnc3cc4c(cc3c2C)OCO4)cc1,1.35% (inactive)
2,O=C(Cc1ccccc1Cl)c1ccccc1,10% (inactive)
3,O=C(NCc1ccccn1)C1CC(c2ccccc2O)=NO1 (centres undefined),-9.99% (inactive)
4,COc1cc2cc(CN(CCO)S(=O)(=O)c3ccccc3Cl)c(=O)[nH]c2cc1OC,0.781% (inactive)
5,COC(=O)Nc1ccc2c(c1)N(C(=O)CCN1CCOCC1)c1ccccc1S2,-14.7% (inactive)
6,CC(C)(C)OC(=O)N(CCc1ccccc1)Cc1cccc(OCc2cccc(NC(=O)/C=C/c3ccccc3)c2)c1,7.89% (inactive)
7,CCc1ccc(N2CC34C=CC(O3)C(C(=O)OC(C)C)C4C2=O)cc1 (centres undefined),18.4% (inactive)
8,Cc1nnc(SCc2ccccc2CSc2nnc(C)s2)s1,1.42% (inactive)
9,Cc1onc(-c2c(F)cccc2Cl)c1C(=O)Nc1sc2c(c1C#N)CCC(C(C)(C)C)C2 (centres undefined),-16.8% (inactive)
10,Cc1onc(-c2ccccc2)c1C(=O)NCc1ccc(F)cc1,-6.92% (inactive)
11,Cn1c(C(=O)NCc2cccs2)cc2c(=O)n(C)c3ccccc3c21,-14.9% (inactive)
12,CCCOc1ccc(/C(O)=C2/C(=O)C(=O)N(CCN(C)C)C2c2ccc(O)c(OC)c2)cc1 (centres undefined),8.34% (inactive)
13,COC(=O)CSc1ccc(C#N)c(SCC(=O)OC)c1,10.5% (inactive)
14,CCOC(=O)C1=C(C)NC(=S)NC1c1cc(C)sc1C (centres undefined),1.75% (inactive)
15,CCN(CC)C(=O)C1=C(C)NC(=O)NC1c1c(F)cccc1Cl (centres undefined),9.12% (inactive)
16,Nc1ccc2c(c1)-c1ccccc1S(=O)(=O)N2,-7.08% (inactive)
17,CCCOc1cccc(C(=O)Nc2ccc(Br)cc2F)c1,13.1% (inactive)
18,CCOC(=O)c1ccccc1-n1nnnc1C,14.4% (inactive)
19,O=C(CNc1ccc(Cl)cc1)c1ccc(Br)cc1,12.4% (inactive)
20,COc1ccc(-c2cc(C(=O)Oc3ccc([N+](=O)[O-])cc3)c3ccccc3n2)cc1,13.5% (inactive)
21,CCc1ccc(C(=O)Nc2ccc(S(=O)(=O)Nc3nc(C)cc(C)n3)cc2)o1,-4.41% (inactive)
22,O=S(=O)(/N=C(/Nc1ccccc1)c1ccccc1)c1cccs1,14.9% (inactive)
23,COC(=O)COc1cc2ccccc2cc1C(=O)Nc1ccccc1,11.7% (inactive)
